Source: PubChem BioAssay (several laboratories)
BoNT-F LC inh – blocks Botulinum neurotoxin F light chain protease | Multiplex microsphere protease cleavage assay, flow cytometry | inhibition, % at 10 µM | 0.22% of 360,000 active | AID 588497; in the data active = inhibition above about 35%, passing the limit was not always enough; inconclusive = no clear call, values can overlap the other calls; also: plate controls were buffer without enzyme for full effect and enzyme alone for no effect
CCHF vOTU inh – blocks the CCHF virus ovarian tumor domain protease | CCHFV vOTU protease, Pep-AMC fluorescence | inhibition, % at 11.5 µM | 0.55% of 370,000 active | AID 651958; in the data active = inhibition above about 30%; also: 0% = vehicle wells with enzyme and 100% = no enzyme wells
Anthrax LF prot – anthrax lethal factor protease inhibition | P15917 | multiplex microsphere protease cleavage assay, LF | inhibition, % at 10 µM | 0.12% of 360,000 active; also: plate controls were buffer without enzyme for full effect and enzyme alone for no effect
Autofluor counter – counter-screen for toxin protease inhibitors: compound fluorescence. compound autofluorescence counterscreen, microsphere flow cytometry; hits give high values. fluorescence intensity (no concentration beside the values). 3.1% of 360,000 active. AID 624483; in the data active = fluorescence intensity above about 16000; inconclusive = no clear call, values can overlap the other calls
SARS 3CLpro inh – SARS-CoV 3CLpro protease inhibition | recombinant SARS-CoV 3CLpro, quenched FRET peptide cleavage | inhibition, % at 6 µM | 0.14% of 290,000 active | AID 1706; in the data active = inhibition above about 12%
BoNT-A LC inh2 – blocks Botulinum neurotoxin A light chain protease; inhibition, % at 10 µM; multiplex microsphere protease substrate cleavage, flow cytometry; 0.17% of 360,000 active; also: plate controls were buffer without enzyme for full effect and enzyme alone for no effect
An asterisk follows results filed as active; ? = inconclusive; nt = not tested or not shown. Hits are enriched below; roughly 3.9% of the tested compounds scored in any of these assays. Rule as the data show it, unless noted: active = inhibition above about 30%; inconclusive = no clear call, values can overlap the other calls; inactive = below that.

SMILES	BoNT-F LC inh	CCHF vOTU inh	Anthrax LF prot	Autofluor counter	SARS 3CLpro inh	BoNT-A LC inh2
O=C(NC1CCCC1)C1CC(c2ccc(F)cc2)=NO1 (stereo unspecified)	-5	2	0	23071*	2	-1
Cc1nc(N2CCOCC2)[nH]c(=O)c1CCC(C)C	3	4	-1	16493*	1	0
O=C(Nc1ncc(Cc2ccccc2)s1)c1cccs1	-7	9	0	2819	3	0
Cc1oc2cc(O)ccc2c(=O)c1N1C(=O)c2ccccc2C1=O	-1	-6	-3	19700*	1	1
COc1ccccc1CNC(=O)c1ccccc1NS(C)(=O)=O	0	-13	0	20558*	4	0
CCCC(=O)C1=C(N2CCCCC2)CC(C)(C)C(C(=O)OC)C1=O (stereo unspecified)	-5	3	-3	3950	0	0
Nc1ccc(C#Cc2ccccc2)cc1	1	2	1	20219*	4	?
Cc1nn(-c2ccccc2)c(C)c1C(=O)OCC(=O)NC12CC3CC(CC(C3)C1)C2	2	nt	-1	22484*	3	2
Clc1ccc(OCCSCc2nc3ccccc3[nH]2)cc1	11	6	0	5083	1	1
Cc1ccc(S(=O)(=O)N2[C@@H](c3ccccc3)C(C(=O)O)=CC[C@H]2c2cccc(Cl)c2)cc1	-2	-2	-3	4066	nt	0
COc1ccc(-n2c(=S)[nH]c3cc(C(=O)NCc4ccco4)ccc3c2=O)cc1OC	?	9	1	4604	-2	0
C=CCN1C(=O)[C@@H](CC(=O)N2CCN(C(=O)C3CC3)CC2)[C@]2(C(=O)OC)CCCCC=C12	nt	-2	nt	nt	nt	nt
CC(=O)c1cc(-c2csc(C=O)c2)c(=O)n2c1CCC2	nt	1	nt	nt	nt	nt
O=C(Nc1cccc(O)c1)c1cccc(S(=O)(=O)N2CCCCCC2)c1	-4	6	10	3670	2	2
Cn1c(=O)c2c(nc(CN3CCN(c4ccccc4)CC3)n2Cc2ccccc2Cl)n(C)c1=O	-2	3	0	19891*	-3	?
CCOc1ccc(OCCNC2CCCC2)cc1	-6	0	-3	22478*	6	?
CCOC(=O)N1CCN(C(=O)CCn2c(=S)[nH]c3cc(OCC)c(OCC)cc3c2=O)CC1	nt	nt	nt	nt	2	nt
Cc1nc2c([nH]c3ccc(Br)cc32)s1	0	-2	-1	20775*	6	0
CCN1/C(=C/c2ccc3cccc(C)c3[n+]2CC)Sc2ccccc21	-18	4	18	8752	-11	79*
CCn1c(=O)cc(SCC(=O)NCCCN2CCC(C)CC2)c2ccccc21	-1	-6	1	2605	-2	0
CS(=O)(=O)n1nc(-c2ccc(Cl)cc2)nc1SCc1ccccc1	-6	-14	-1	24875*	3	-4
CCCCn1c(O)c(C(CC)=NCCCN(C)C)c(=O)[nH]c1=O	3	-3	0	16159*	2	1
CCCCCCCCN1C(=O)[C@@H](CC(=O)NCC23CC4CC(CC(C4)C2)C3)C[C@@]2(C(=O)OC)C1=C[C@H](C1CCCC1)O[C@@H]2C	nt	-3	nt	nt	nt	nt
COc1ccc(/C=C/C(=O)c2ccc(OC)cc2OC)cc1	-2	4	-1	5248	6	1
CCOc1ccc(NC(=O)CSc2nnc(CCNC(=O)c3ccc(OC)cc3)n2C)cc1	0	nt	2	16470*	-2	?
SMILES	BoNT-F LC inh	CCHF vOTU inh	Anthrax LF prot	Autofluor counter	SARS 3CLpro inh	BoNT-A LC inh2
Cc1ccccc1-c1noc(C23CC4CC(CC(C4)C2)C3)n1	-6	7	-6	21714*	1	-2
CCCCCNCc1cccn1C	0	-2	-5	6142	-1	0
O=C(Nc1cccc(C(=O)O)c1)/C(=C\c1ccccc1)NC(=O)c1ccccc1Cl	41*	-5	2	5393	4	4
COc1ccc(CNC(=O)c2noc3c2CCCCC3)cc1	-2	6	-4	21035*	7	-1
CCN1C/C(=C/c2ccc(N3CCOCC3)cc2)C(=O)/C(=C/c2ccc(N3CCOCC3)cc2)C1	-8	-3	22	4303	-2	37*
COC(=O)C1=C(C)N(Cc2ccccc2C(F)(F)F)C(=NCc2cccc(C(F)(F)F)c2)NC1CCc1ccccc1 (stereo unspecified)	nt	13	nt	nt	nt	nt
COc1ccc(CCN2C(=O)CCC2(C)C(=O)NC2CCCC2)cc1OC (stereo unspecified)	-10	-7	1	4572	-7	-1
O=C(CSC1=NCCS1)Nc1ccc(S(=O)(=O)NC2CCCCC2)cc1	-4	5	-2	8080	-1	-1
O=C(O)c1ccccc1NS(=O)(=O)c1ccc(NN=Cc2ccc(F)cc2)c([N+](=O)[O-])c1	-3	nt	0	4296	nt	0
O=c1[nH]c(C2CCN(S(=O)(=O)c3ccccc3C(F)(F)F)CC2)nc2c1nnn2Cc1ccccc1	-16	0	5	3151	12	0
Cc1ccccc1C(=O)N[C@@H](Cc1cccnc1)C(=O)N1CCC[C@H]1C(=O)NCCc1ccccc1Cl	nt	-4	nt	nt	nt	nt
C/C(=N\O)c1ccc(N2C(=O)C3CC=C(Cl)CC3C2=O)cc1 (stereo unspecified)	-4	-9	-3	16899*	-1	-2
CCOc1ccccc1-n1c(SCC(N)=O)nnc1-c1ccc(O)cc1	4	14	-1	19710*	-1	2
CCOC(=O)C1CCCN(C(=O)c2ccco2)C1 (stereo unspecified)	-1	3	3	23110*	-3	1
Nc1nnc(-c2ccco2)s1	-15	3	-3	10148	0	-1
c1cncc(-c2noc(C34CC5CC(CC(C5)C3)C4)n2)c1	nt	4	nt	nt	1	nt
CCCCN(C)C(=O)C1CCN(S(=O)(=O)c2ccc3[nH]c(=O)oc3c2)CC1	nt	-1	nt	nt	nt	nt
O=C(CCc1nc(-c2ccccc2)no1)NCc1cccnc1	-5	-3	-3	23102*	-1	-3
O=C(COC(=O)c1ccc(Sc2ncn[nH]2)c([N+](=O)[O-])c1)Nc1ccc(Cl)c(Cl)c1	nt	-2	nt	nt	nt	nt
COc1ccc2c(c1)c(=O)oc1cc(OCC(=O)N3CCC(C)CC3)ccc12	11	nt	2	20779*	-5	5
Cc1ccsc1C(=O)OCc1nc2ccccc2c(=O)[nH]1	10	5	-3	19317*	4	9
O=C(Nc1ncc(Cc2ccc(SC(F)F)cc2)s1)c1ccccc1	3	-4	-4	21972*	-4	2
CC(C)CN1C(=O)[C@@]2(CC(=O)N(C)C2c2ccccc2)c2cc(-n3cc(CN(C)C)nn3)ccc21 (stereo partly specified)	nt	4	nt	nt	nt	nt
COc1ccc(C2C(C#N)=C(N)Oc3cc(O)ccc32)cc1 (stereo unspecified)	?	-8	7	3451	nt	0
